# Measurements from the OligoGym collection.
# Biological target: HAX1
# Experiment: pooled miR-30 sensor sort-seq; sequence = guide strand
# Conditions: shRNA
# Note: reference of the scale not given here.
row,Sequence,sensor-assay potency score (higher = more potent)
1,TTAGTGATCTTGGTCACAGAGA,-0.982
2,TTGGTCACAGAGATGCTCTTGA,0.864
3,TAGGACTGCTATCTGCTTCGTG,0.298
4,TTACTGTAGTCTCTGTCCGGCC,-0.884
5,TACTAGGTCATCAAAGCCGAAG,-1.1
6,TACTTAAGCATTGAGTCCCGAA,-0.493
7,TTCACTATTCCACATATCCAAG,-1.52
8,TCACTGTCCACCACAGTCCGGC,-0.474
9,TGCTATTGAAATCTCGTACTAG,0.119
10,ACTTCTTGCATCACTCTCCAAG,-1.46
11,TATTGAAATCTCGTACTAGGTC,-0.361
12,TTATCGTGGAAACGTATCCCTC,-1.22

# Biological target: HBA1
# Experiment: as above
# Conditions: shRNA
row,Sequence,sensor-assay potency score (higher = more potent)
1,TCAAAGACCACGGGGGTACGGG,-0.714
2,ACCACGGGGGTACGGGTGCAGG,-2.46
3,AAGGGGCAAGAAGCATGGCCAC,-1.79
4,TACGGGTGCAGGAAGGGGAGGA,-0.675
5,AAAGACCACGGGGGTACGGGTG,-1.54
6,TTCAAAGACCACGGGGGTACGG,-1.1
7,ACGGGGGTACGGGTGCAGGAAG,-2.14
8,AAGACCACGGGGGTACGGGTGC,-0.867
9,CAGGAAGGGGAGGAGGGGCTGG,-1.95

# Biological target: HBA2
# Experiment: as above
# Conditions: shRNA
row,Sequence,sensor-assay potency score (higher = more potent)
1,TTTATTCAAAGACCAGGAAGGG,-0.785
2,TGGCTTAGGAGCTTGAAGTTGA,-0.42
3,TCAAAGACCAGGAAGGGCCGGT,0.259
4,AAGTAGGTCTTGGTGGTGGGGA,-0.536
5,TGCAAGGAGGGGAGGAGGGCCC,-1.68
6,AAGACCAGGAAGGGCCGGTGCA,-1.15
7,AGACCAGGAAGGGCCGGTGCAA,-1.65
8,AAGGGCCGGTGCAAGGAGGGGA,-0.735
9,TTCAAAGACCAGGAAGGGCCGG,-0.416
10,AAGTTGACCGGGTCCACCCGAA,-0.435
11,AGGGCCGGTGCAAGGAGGGGAG,-1.98
12,TTGGGAGGCCCAGCGGGCAGGA,-2
13,TTATTCAAAGACCAGGAAGGGC,-1.06
14,AGGAAGGGCCGGTGCAAGGAGG,-2.16
15,TATTCAAAGACCAGGAAGGGCC,-0.938

# Biological target: HBB
# Experiment: as above
# Conditions: shRNA
row,Sequence,sensor-assay potency score (higher = more potent)
1,ATTCTTTGCCAAAGTGATGGGC,-0.706
2,AACAGCATCAGGAGTGGACAGA,-1.35
3,TCTGATAGGCAGCCTGCACTGG,-0.723
4,AACTTCATCCACGTTCACCTTG,-0.552
